Reference: PubChem BioAssay (NCATS)
Records with an inconclusive call do not appear. A number with no mark means an inactive call. Activity calls are given as the source filed them. Calls follow the shape of the dose curve; as a rule, active = well fitted cell-killing curve with a large enough effect; inconclusive = small, poorly fitted or top-dose-only effect, or effect the other way; inactive = no such curve, though single readings can be large or run the other way.

Assay: Viability qHTS for spleen associated tyrosine kinase inhibitor (SYKi) naive MV4-11 cells (AID 1963823); also: nearly all actives have a fitted effect of over 40% in size
Details: MV4-11 AML viability, CellTiter-Glo luminescence, 72 h; series mostly up to 45 µM; viability (% of control): at the top concentration
Source text: Department of Medicine, Hematology/Oncology
University Hospital Frankfurt, Germany.
Trials have shown promising clinical activity of the selective SYK inhibitor entospletinib in patients with high expressing HOXA9/MEIS1 acute leukemias. As the development of resistance mechanisms is a common problem in the use of targeted drugs, we performed a chemical library screen to identify drug sensitivities in SYK inhibitor resistant AML cells. […] Glucocorticoids are potent immunosuppressants which work in part by inhibiting the transcription of cytokine genes.
Described herein is a viability screen to look for activity in the SYK inhibitor naive cell line against four NCATS compound libraries (MIPE 5.0, NPC, NPACT, and Kinase) totaling 11372 compounds. Active hits were reacquired for confirmation and further secondary assay testing.
SEQUENCE No. (e.g., 1, 2, 3, etc.); […] (e.g., Cells, Incubation, Reagent, etc.); VALUE; DESCRIPTION.
1; Media; 2uL; white, solid-bottom Corning assay plate.
2; Compounds; 23nL; Echo acoustic dispenser.
3; Cell; 5uL; 500 cells per well.
4: Incubation; 72hr; 37 C, 5% CO2, 95% humidity.
5; Reagent; 3uL; CellTiter-Glo reagent (Promega).
6; Incubation; 10min; room temperature.
7; Detection; Luminescence; ViewLux plate reader (PerkinElmer).
NOTES (numbers refer to Sequence numbers above
1. Quantitative high-throughput screening (qHTS) of small molecule compounds was conducted on naive SYKi MV4-11 cell line.
2. Twenty-three nanoliter of small molecule compounds were added to each assay plates using the Echo acoustic dispenser (Beckman Coulter).
3. Cells were seeded into the assay plates at a final density of 500 cells in 5uL of media per well using the Multi-drop Combi dispenser.
4. Plates were covered with stainless steel gasketed lids and incubated for 72 hours at standard cell culture conditions.
5. Viability was assessed by adding 3uL of CellTiter-Glo detection reagent (Promega).
6. Plates were covered with gasket lids and incubated for 10 minutes at room temperature.
7. Luminescence was measured on a ViewLux plate reader (PerkinElmer).
Potency is read from the fitted curve at half-maximal effect.

| SMILES | Potency | viability (% of control) |
| --- | --- | --- |
| C=CC(=O)Nc1cc(Nc2nccc(-c3cn(C)c4ccccc34)n2)c(OC)cc1N(C)CCN(C)C | 1.46 µM (active) |  |
| COc1ccc(-n2c(SCC#N)nc3sc4c(c3c2=O)CCCC4)cc1 |  | 84% |
| CCCCCCCCCCCCCCCCC(C(=O)O)C(O)(CC(=O)O)C(=O)O (stereo not given) |  | 75.6% |
| Cc1c(N)cccc1C(F)(F)F |  | 91.7% |
| O=C(Nc1ccc(Cl)cc1)C1CCCN(C(=O)c2cccc(-c3ccco3)c2)C1 (stereo not given) | 8.2 µM (active) |  |
| COc1cc(Nc2ccc([N+](=O)[O-])cc2C(=O)O)cc2ccccc12 |  | 78.6% |
| COc1cc(O)cc(C)c1C(=O)O[C@H]1[C@@H](OC(C)=O)[C@H](n2ccc(=O)[nH]c2=O)O[C@@H]1CO |  | 99.9% [at 17.3 µM] |
| C=C[C@]1(C)C=C2CCC3C(C)(CCC[C@@]3(C)C(=O)O)C2CC1 (stereo not given in full) |  | 71.8% |
| C=C1C(=O)O[C@@H]2/C=C(/C)[C@@H](OC(C)=O)C/C=C(\C)C[C@@H](OC(=O)/C(=C/CO)CO)[C@@H]12 | 3.99 µM (active) |  |
| CC1CCC2(C(=O)OC3OC(CO)C(O)C(O)C3O)CCC3(C)C(=CCC4C5(C)CC(O)C(O)C(C)(C(=O)O)C5CCC43C)C2C1(C)O (stereo not given) |  | 78.1% [at 17.3 µM] |
| Cn1c(N2CCCCS2(=O)=O)nc(C(=O)NCc2ccc(F)cc2)c(O)c1=O |  | 63.7% |
| CSc1nc(N)cc(Oc2ccc(-c3nc(Nc4cccc(C(F)(F)F)c4)n[nH]3)cc2)n1 | 1.16 µM (active) |  |
| C[C@@]1(F)[C@H](O)[C@@H](CO)O[C@H]1n1ccc(N)nc1=O |  | 76% |
| CN1[C@@H]2CC[C@H]1CC(OC(=O)C(O)c1ccccc1)C2 (stereo not given in full) |  | 101% |
| CC1=CC(=O)CC(C)(C)C1CCC(C)O[C@@H]1O[C@H](CO[C@@H]2OC[C@@H](O)[C@H](O)[C@H]2O)[C@@H](O)[C@H](O)[C@H]1O (stereo not given in full) |  | 58.7% [at 17.3 µM] |
| CCC(C)/C=C(C)/C=C/C1=CC2=C(Cl)C(=O)C(C)(OC(C)=O)C(=O)C2=CN1C(CC(=O)O)C(=O)O (stereo not given) |  | 65.8% [at 17.3 µM] |
| CNC(=O)c1ccccc1Nc1nc(Nc2ccc3c(c2OC)CCC[C@@H](N2CCN(CCO)CC2)C3)ncc1Cl | 0.366 µM (active) |  |
| NCC1CCC(C(=O)Oc2ccc(CCC(=O)O)cc2)CC1 (stereo not given) |  | 85.8% |
| O=C(O)c1ccc(O)c2ncc(N3CCCN(CCc4cccc5ccccc45)CC3)cc12 | 18.4 µM (active) |  |
| O=c1c(-c2ccc(O)cc2)coc2c([C@@H]3O[C@H](CO)[C@@H](O)[C@H](O)[C@H]3O)c(O)ccc12 |  | 102% |

| SMILES | Potency | viability (% of control) |
| --- | --- | --- |
| O=C(/C=C/c1ccc(O)c(O)c1)OCc1ccccc1O[C@@H]1O[C@H](CO)[C@@H](O)[C@H](O)[C@H]1O |  | 81.1% [at 17.3 µM] |
| CN(C)CCN(Cc1ccccc1)c1ccccn1 |  | 59.9% |
| C[C@@H]1CC[C@]2(C(=O)O)CC[C@]3(C)C(=CCC4[C@@]5(C)C[C@@H](O)[C@H](O)[C@@](C)(CO)C5CC[C@]43C)C2[C@]1(C)O (stereo not given in full) |  | 76.2% [at 17.3 µM] |
| CC(C)=CCC(O)[C@](C)(O)C1[C@H](O)C[C@@]2(C)C3CC=C4C(C[C@H](O)[C@@H](O[C@@H]5O[C@H](CO)[C@@H](O)[C@H](O)[C@H]5O)C4(C)C)[C@]3(C)C(=O)C[C@]12C (stereo not given in full) |  | 68.7% [at 17.3 µM] |
| C=C1C[C@@]23CC[C@@H]4[C@](C)(C(=O)O)CCC[C@@]4(C)C2=CC[C@H]1C3 |  | 87.2% |
| CN1CCC[C@@H]1Cc1c[nH]c2ccc(CCS(=O)(=O)c3ccccc3)cc12 |  | 61.2% |
| CCN1CCN(C(=O)N[C@@H](C(=O)N[C@@H]2C(=O)N3[C@@H]2SC(C)(C)[C@H]3C(=O)O)c2ccccc2)C(=O)C1=O |  | 73% |
| CCC(C)/C=C(C)/C=C/C1=CC2=C(Cl)C(=O)C(C)(OC(C)=O)C(=O)C2=CN1C1CCCCN(C(CCC(N)=O)C(=O)O)C1=O (stereo not given) |  | 65.4% [at 17.3 µM] |
| Cc1ccc(NS(=O)(=O)c2cc3c(cc2N[C@@H](C)CO)NC(=O)CC3)cc1Cl | 16.4 µM (active) |  |
| CC[C@@H]1C[C@]1(NC(=O)[C@@H]1C[C@@H]2CN1C(=O)[C@H](C(C)(C)C)NC(=O)OCC(C)(C)CCCCc1cccc3c1CN(C3)C(=O)O2)C(=O)NS(=O)(=O)C1CC1 | 20.6 µM (active) |  |
| CCCNC(C)C(=O)Nc1ccccc1C (stereo not given) |  | 92.2% |
| O=C(O)c1ccnc2cc(C(OCC3CCC(F)(F)CC3)c3ccccc3Cl)[nH]c12 (stereo not given) |  | 35.9% |
| O=C1NC(O)CCN1[C@@H]1O[C@H](CO)[C@H](O)[C@H]1O (stereo not given in full) |  | 87.4% |
| OCc1ccc(Cl)cc1Cl | 0.0067 µM (active) |  |
| CN1CCN(C(=O)C2CCCCC2)CC1 |  | 90.5% |
| C[N+]1(C)[C@@H]2CC(OC(=O)[C@H](CO)c3ccccc3)C[C@H]1[C@@H]1O[C@@H]12 (stereo not given in full) |  | 71% |
| Cc1onc(-c2c(Cl)cccc2Cl)c1C(=O)Cl |  | 75.5% |
| CO/N=C(\C(=O)O)c1csc(NC(=O)CCl)n1 |  | 87.9% |
| C/C=C1\[C@H](O[C@@H]2O[C@H](CO)[C@@H](O)[C@H](O)[C@H]2O)OC=C(C(=O)OC)[C@H]1CC(=O)O |  | 51.5% [at 17.3 µM] |
| CCC(C(=O)NC(=O)NC(C)=O)c1ccccc1 (stereo not given) |  | 107% |
